# Data reported in PubChem BioAssay (NCATS).
# Inconclusive results are not listed. Entries that show only a call come without a potency. Calls of active or inactive are those of the source. Calls come from the whole dose curve; as a rule, active = well fitted curve in the direction sought with a large enough effect; inconclusive = small, poorly fitted or top-dose-only effect, or another doubt; inactive = no such curve, though single readings can be large; an effect the other way counts as inactive or inconclusive.
# Assay: Quantitative High-Throughput drug screen in 47 multiple myeloma cell lines against the NCATS MIPE library collection: MOLP8_DSMZ cell viability assay (AID 1918977); note: nearly all actives have a fitted effect of over 45% in size
# Conditions: MOLP8 myeloma viability, CellTiter-Glo ATP luminescence, 48 h; series mostly up to 45.8 µM
# Summary of the method: (§1)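 Inhibition of viability over 48 h was scored by ATP content (CellTiter-Glo) in 500-cell wells. Zero and full viability were defined by media-only and DMSO-only wells.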
# Potency is the fitted concentration of half-maximal effect.
row,Structure (SMILES),Potency
1,Cc1nc2n(c(=O)c1CCN1CCC(c3noc4cc(F)ccc34)CC1)CCCC2,inactive
2,CNC[C@H](O)c1ccc(O)c(O)c1,8.55 µM (active)
3,CCCCCCCCCCCCCCCCCCCCCCO,inactive
4,O=C(c1ccccc1)c1ccc2n1CCC2C(=O)O (configuration not stated),inactive
5,Nc1ccc(S(N)(=O)=O)cc1,inactive
6,NC(=O)Cc1cccc(C(=O)c2ccccc2)c1N,inactive
7,CCC(C)(Oc1ccc(C2(c3ccc(OC(C)(CC)C(=O)O)cc3)CCCCC2)cc1)C(=O)O (configuration not stated),inactive
8,O=C(NOCC1CC1)c1ccc(F)c(F)c1Nc1ccc(I)cc1Cl,14.8 µM (active)

# Assay: Quantitative High-Throughput drug screen in 47 multiple myeloma cell lines against the NCATS MIPE library collection: NCIH929_DSMZ cell viability assay (AID 1918978); note: nearly all actives have a fitted effect of over 35% in size
# Conditions: NCI-H929 myeloma viability, CellTiter-Glo ATP, 48 h; series mostly up to 45.8 µM
# Summary of the method: as §1
row,Structure (SMILES),Potency
1,O=C(O)CCNC(=O)c1ccc(N=Nc2ccc(O)c(C(=O)O)c2)cc1,inactive
2,COc1cc2c(N3CCN(C(=O)Nc4ccc(OC(C)C)cc4)CC3)ncnc2cc1OCCCN1CCCCC1,11.8 µM (active)
3,CCN(CC)CCOc1ccc(Nc2ncc3cc(-c4c(Cl)cccc4Cl)c(=O)n(C)c3n2)cc1,1.87 µM (active)
4,Cc1nc2n(c(=O)c1CCN1CCC(c3noc4cc(F)ccc34)CC1)CCCC2,inactive
5,COC(=O)N[C@H](C(=O)N[C@@H](Cc1ccccc1)[C@@H](O)CN(Cc1ccc(-c2ccccn2)cc1)NC(=O)[C@@H](NC(=O)OC)C(C)(C)C)C(C)(C)C,inactive
6,Nc1cc(C(Cl)=C(Cl)Cl)c(S(N)(=O)=O)cc1S(N)(=O)=O,inactive
7,CCC1=C(C)CN(C(=O)NCCc2ccc(S(=O)(=O)NC(=O)NC3CCC(C)CC3)cc2)C1=O (configuration not stated),inactive
8,CNC[C@H](O)c1ccc(O)c(O)c1,inactive
9,Oc1ccc2ccccc2c1SSc1c(O)ccc2ccccc12,8.33 µM (active)
10,CS(=O)(=O)OCCCCOS(C)(=O)=O,inactive
11,Nc1nc(N)c(N=O)c(OCC2CCCCC2)n1,5.26 µM (active)
12,N=C(N=C(N)N)N1CCOCC1,inactive
13,C[C@H](Cn1cnc2c(N)ncnc21)OCP(=O)(O)O,inactive
14,O=C(c1ccccc1)c1ccc2n1CCC2C(=O)O (configuration not stated),5.26 µM (active)
15,CC[C@]1(O)C[C@H]2CN(CCc3c([nH]c4ccccc34)[C@@](C(=O)OC)(c3cc4c(cc3OC)N(C=O)[C@H]3[C@@](O)(C(=O)OC)[C@H](OC(C)=O)[C@]5(CC)C=CCN6CC[C@]43[C@@H]65)C2)C1,0.0235 µM (active)
16,Nc1ccc(S(N)(=O)=O)cc1,inactive
17,O=C(NCC1CCCCN1)c1cc(OCC(F)(F)F)ccc1OCC(F)(F)F (configuration not stated),9.35 µM (active)
18,Cc1cc(=O)oc2cc(O)ccc12,inactive
19,NC(=O)Cc1cccc(C(=O)c2ccccc2)c1N,inactive
20,COC(=O)C1=C(C)NC(C)=C(C(=O)OC(C)C)C1c1cccc2nonc12 (configuration not stated),2.64 µM (active)
21,CCC(C)(Oc1ccc(C2(c3ccc(OC(C)(CC)C(=O)O)cc3)CCCCC2)cc1)C(=O)O (configuration not stated),inactive
22,Cc1cc(C2CCCCC2)n(O)c(=O)c1,7.43 µM (active)
23,COCCCOc1ccnc(CS(=O)c2nc3ccccc3[nH]2)c1C (configuration not stated),inactive
24,N=C(N)c1ccc2cc(OC(=O)c3ccc(N=C(N)N)cc3)ccc2c1,inactive
25,COc1cc2c(cc1OC)C1CC(=O)C(CC(C)C)CN1CC2 (configuration not stated),inactive
26,O=C(NOCC1CC1)c1ccc(F)c(F)c1Nc1ccc(I)cc1Cl,20.9 µM (active)
27,O=C(O)c1cccc(-c2noc(-c3ccccc3F)n2)c1,inactive
28,CN(C)c1ccc(O)c2c1C[C@H]1C[C@H]3[C@H](N(C)C)C(=O)C(C(N)=O)=C(O)[C@@]3(O)C(=O)C1=C2O,16.6 µM (active)
29,O=C(NCCO[N+](=O)[O-])c1cccnc1,inactive
